The target of test [1] is Aldehyde dehydrogenase, mitochondrial (Homo sapiens) (UniProt P05091). In words: qHTS for Inhibitors of the Aldehyde Dehydrogenase Family (ALDH2) Primary screen (AID 2061308). Also: nearly all actives have a fitted effect of over 55% in size. The settings on record: ALDH2 enzyme inhibition qHTS, 1536-well; series mostly up to 56 µM. A general note: In qHTS, concentration-response curves come from the screen itself.
The target in test [2] is Retinaldehyde dehydrogenase 3 (Homo sapiens) (UniProt P47895). Description: qHTS for Inhibitors of the Aldehyde Dehydrogenase Family (ALDH1A3) Primary screen (AID 2061315). The conditions noted are these: ALDH inhibition qHTS; series mostly up to 56 µM.

Results filed as inconclusive are left out. Where a call stands in place of a potency, no number is given. The source made the active and inactive calls. Calls follow the shape of the dose curve; as a rule, active = well fitted curve in the direction sought with a large enough effect; inconclusive = small, poorly fitted or top-dose-only effect, or another doubt; inactive = no such curve, though single readings can be large; an effect the other way counts as inactive or inconclusive.

Turning to `Oc1cccc(C2NC(=S)Nc3cccc(F)c32)c1` (stereo unspecified), the Potency result in test [1] and in test [2] was “inactive” each time.
For the compound `O=C(CCCCSc1nnc(-c2cccc3ccccc23)o1)Oc1ccc(F)cc1`, the Potency result in test [1] and in test [2] was “inactive” in each case.
For `Cc1ccnc(NC(=S)N2CCC(Nc3cccc(C(F)(F)F)c3)CC2)c1`, the Potency entry in test [1] and in test [2] was “inactive” in each case.
Turning to `O=S(=O)(c1ccc2c(c1)OCCCO2)N1CCN(S(=O)(=O)c2c(F)cccc2F)CC1`, the Potency result in test [1] and in test [2] was “inactive” in each case.
For the compound `O=C(Nc1ccc(-c2nc3ccccc3[nH]2)cc1)c1ccc(C(F)(F)F)cc1`, the Potency result in test [1] and in test [2] was “inactive” in each case.
For `COCCNC(=O)Nc1ccc2nc(-c3cccs3)c(-c3cccs3)nc2c1`, the Potency entry in test [1] and in test [2] was “inactive” each time.
Consider `C(#Cc1cccs1)c1cccnc1`, for which the Potency entry in test [1] and in test [2] was “inactive” each time.
Regarding `O=C1CCCC2=C1C(c1ccncc1)N=C(Nc1nc3ccccc3o1)N2` (stereo unspecified), the Potency entry in test [1] and in test [2] was “inactive” in each case.
As for `Cn1ncc(Cl)c1C1N=C(Nc2nc3ccccc3o2)NC2=C1C(=O)CCC2` (stereo unspecified), the Potency entry in test [1] and in test [2] was “inactive” throughout.
In the case of `Cc1nc(N2CCOCC2)c2nc(-c3ccccc3)n(CCN3CCCCC3)c2n1`, the Potency result in test [1] and in test [2] was “inactive” in each case.
Regarding `CCOc1ccc(CCNC(=O)Cc2ccccc2)cc1OCC`, the Potency entry in test [1] and in test [2] was “inactive” throughout.
With `O=C1CCCC2=C1C(c1ccccc1C(F)(F)F)N=C(Nc1nc3ccccc3o1)N2` (stereo unspecified), the Potency result in test [1] and in test [2] was “inactive” each time.
`O=C(O)c1ccc(-c2ccc3ncnc(N4CCOCC4)c3c2)o1`: the Potency result in test [1] and in test [2] was “inactive” each time.
Consider `O=C(Nc1ccc(-c2nc3ccccc3[nH]2)cc1)c1ccc(Cl)c(Cl)c1`, for which the Potency entry in test [1] and in test [2] was “inactive” in each case.
With `COC(=O)C1=CC[C@H](c2ccc(C)cc2)N(S(=O)(=O)c2ccc(C)cc2)[C@@H]1c1ccc(C(C)(C)C)cc1`, the Potency result in test [1] and in test [2] was “inactive” each time.
As to `C=C(CCC1=C(C)[C@H]2[C@H](CC3[C@@H]4CC=C5C[C@@H](O)C[C@@H](O)[C@]5(C)C4[C@H](O)C[C@@]32C)O1)CO[C@@H]1O[C@H](CO)[C@@H](O)[C@H](O)[C@H]1O` (stereo partly specified), the Potency result in test [1] and in test [2] was “inactive” throughout.
Turning to `CCC(C)C(=O)Oc1cc(C)ccc1C1(COC(=O)C(C)C)CO1` (stereo unspecified), the Potency result in test [1] and in test [2] was “inactive” in each case.
In the case of `CC(C)c1ccccc1-c1ncc(F)c(NCc2ccc(-n3ccnn3)cc2)n1`, the Potency result in test [1] and in test [2] was “inactive” each time.
Regarding `Cc1ccc(NS(=O)(=O)c2ccc3c(c2)CCC(=O)N3)cc1Cl`, the Potency entry in test [1] and in test [2] was “inactive” throughout.
As to `CN(Cc1ccco1)c1ncnc2ccc(-c3ccccc3Cl)cc12`, the Potency entry in test [1] and in test [2] was “inactive” each time.
In the case of `CC(C)(C)N=Cc1c(-c2ccccc2)no[n+]1[O-]`, the Potency result in test [1] and in test [2] was “inactive” in each case.
In the case of `COc1cccc(-c2csc3ncnc(Sc4nnnn4C)c23)c1`, the Potency result in test [1] and in test [2] was “inactive” in each case.
As for `O=C1Nc2ccccc2/C1=C/c1ccc[nH]1`, the Potency result in test [1] and in test [2] was “inactive” each time.
Turning to `CC1=C(C(=O)Nc2ccccc2)C(c2ccccc2Br)N=C(Nc2nc3ccccc3o2)N1` (stereo unspecified), the Potency entry in test [1] and in test [2] was “inactive” each time.
In the case of `O=C(O)c1ccc(O)c2ncc(N3CCCCC3)cc12`, the Potency entry in test [1] and in test [2] was “inactive” throughout.
Consider `O=S(=O)(NC[C@@H]1CCC[C@H](CNS(=O)(=O)c2c(F)cccc2F)C1)c1ccc2c(c1)OCCO2`, for which the Potency result in test [1] and in test [2] was “inactive” each time.
In the case of `FC(F)(F)c1ccc(-c2nc(NCc3ccc(-c4cccnc4)cc3)c3ccccc3n2)cc1`, the Potency entry in test [1] and in test [2] was “inactive” each time.
For `O=S(=O)(NC1CCCC(NS(=O)(=O)c2c(F)cccc2F)C1)c1ccc2c(c1)OCCO2` (stereo unspecified), the Potency result in test [1] and in test [2] was “inactive” each time.
